Measurements taken from the supplement of paper PMC6658780.
Where a name gives a salt, the structure may show the parent alone. ± gives the standard deviation of the averaged measurements.

Test system: Escherichia coli ATCC BAA-2469
Test: percent growth inhibition of drug + antibiotic vs DMSO control; higher = more growth inhibition
Conditions: antibiotic (0.125x MIC): ciprofloxacin; 7 µM
Procedure: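 Prestwick drugs tested at 20 uM and 7 uM with an antibiotic at 0.125x MIC (16 mg/L when MIC >128 mg/L) against E. coli ATCC BAA-2469 (NDM-1) in CAMHB, 384-well plates, duplicate runs. Percent growth inhibition was computed from OD600 (24 h minus 0 h) relative to DMSO wells. Drug + DMSO-only wells are also given. […]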

SMILES	percent growth inhibition [%]
C[C@H]1[C@H](NC(=O)/C(=N\OC(C)(C)C(=O)O)c2csc(N)n2)C(=O)N1S(=O)(=O)O [Aztreonam]	0.0872 ± 14
CO[C@H]1/C=C/O[C@@]2(C)Oc3c(C)c(O)c4c(O)c(c(/C=N/N5CCN(C)CC5)c(O)c4c3C2=O)NC(=O)/C(C)=C\C=C\[C@H](C)[C@H](O)[C@@H](C)[C@@H](O)[C@@H](C)[C@H](OC(C)=O)[C@@H]1C [Rifampicin]	13.5 ± 3.6
O=C1c2c(O)ccc(O)c2C(=O)c2c(NCCNCCO)ccc(NCCNCCO)c21 [Mitoxantrone dihydrochloride]	6.59 ± 1.5
Cc1nnc(NS(=O)(=O)c2ccc(N)cc2)s1 [Sulfamethizole]	9.62 ± 10
Nc1ccn([C@@H]2O[C@H](CO)[C@@H](O)C2(F)F)c(=O)n1 [Gemcitabine]	23.1 ± 11

Same assay, conditions: antibiotic (0.125x MIC): ciprofloxacin; 20 µM

SMILES	percent growth inhibition [%]
N=C(NCCCCCCNC(=N)NC(=N)Nc1ccc(Cl)cc1)NC(=N)Nc1ccc(Cl)cc1 [Chlorhexidine]	103 ± 3.8
CO[C@H]1/C=C/O[C@@]2(C)Oc3c(C)c(O)c4c(O)c(c(/C=N/N5CCN(C)CC5)c(O)c4c3C2=O)NC(=O)/C(C)=C\C=C\[C@H](C)[C@H](O)[C@@H](C)[C@@H](O)[C@@H](C)[C@H](OC(C)=O)[C@@H]1C [Rifampicin]	101 ± 2.1
O=C1OCCN1/N=C/c1ccc([N+](=O)[O-])o1 [Furazolidone]	102 ± 2.7
O=C1c2c(O)ccc(O)c2C(=O)c2c(NCCNCCO)ccc(NCCNCCO)c21 [Mitoxantrone dihydrochloride]	52.9 ± 1.9
Cc1nnc(NS(=O)(=O)c2ccc(N)cc2)s1 [Sulfamethizole]	4.47 ± 6

Same assay, conditions: antibiotic (0.125x MIC): gentamicin; 7 µM

SMILES	percent growth inhibition [%]
N[C@@H]1CCCCN(c2c(F)cc3c(=O)c(C(=O)O)cn(C4CC4)c3c2Cl)C1 [Besifloxacin hydrochloride]	6.28 ± 5.6
C#C[C@]1(O)CC[C@H]2[C@@H]3CCC4=C(CCC(=O)C4)[C@H]3CC[C@@]21C [Norethynodrel]	4.39 ± 3.6
C[C@H]1[C@H](NC(=O)/C(=N\OC(C)(C)C(=O)O)c2csc(N)n2)C(=O)N1S(=O)(=O)O [Aztreonam]	24.6 ± 5.5
Cn1c(=O)c2c(ncn2C)n(C)c1=O [Caffeine]	1.53 ± 7.1
COc1ccccc1OCC(O)CO (stereo not given) [Guaifenesin]	2.34 ± 2.3
Cc1c(N(C)C)c(=O)n(-c2ccccc2)n1C [Amidopyrine]	0.636 ± 5.5
CCCCNc1c(C(=O)OCC)c(C)nc2c1cnn2CC [Tracazolate hydrochloride]	0.683 ± 0.77
OCCN1CCN(CCCN2c3ccccc3Sc3ccc(C(F)(F)F)cc32)CC1 [Fluphenazine dihydrochloride]	1.67 ± 0.74
NS(=O)(=O)c1cc2c(cc1C(F)(F)F)NC(Cc1ccccc1)NS2(=O)=O (stereo not given) [Bendroflumethiazide]	-0.966 ± 1.2

Same assay, conditions: antibiotic (0.125x MIC): gentamicin; 20 µM

SMILES	percent growth inhibition [%]
N=C(NCCCCCCNC(=N)NC(=N)Nc1ccc(Cl)cc1)NC(=N)Nc1ccc(Cl)cc1 [Chlorhexidine]	112 ± 19
C[C@H]1[C@H](NC(=O)/C(=N\OC(C)(C)C(=O)O)c2csc(N)n2)C(=O)N1S(=O)(=O)O [Aztreonam]	81.2 ± 19
CC1=C(/C=C/C(C)=C/C=C/C(C)=C\C(=O)O)C(C)(C)CCC1 [Isotretinoin]	12.7 ± 20
O=C1OCCN1/N=C/c1ccc([N+](=O)[O-])o1 [Furazolidone]	113 ± 20
Clc1cccc(Cl)c1NC1=NCCN1 [Clonidine hydrochloride]	-0.49 ± 2.6
Cc1c(OCC(F)(F)F)ccnc1C[S+]([O-])c1nc2ccccc2[nH]1 (stereo not given) [Lansoprazole]	12.5 ± 18
CC1CS(=O)(=O)CCN1/N=C/c1ccc([N+](=O)[O-])o1 (stereo not given) [Nifurtimox]	2.95 ± 0.97
Cc1cccc(C)c1NC(=O)C1CCCCN1C (stereo not given) [Mepivacaine hydrochloride]	1.04 ± 3.1

Same assay, conditions: antibiotic (0.125x MIC): meropenem; 7 µM

SMILES	percent growth inhibition [%]
N[C@@H]1CCCCN(c2c(F)cc3c(=O)c(C(=O)O)cn(C4CC4)c3c2Cl)C1 [Besifloxacin hydrochloride]	2.23 ± 6.8
CCCCCCCCNC(C)C(O)c1ccc(SC(C)C)cc1 (stereo not given) [Suloctidil]	1.25 ± 3.5
C[C@H]1[C@H](NC(=O)/C(=N\OC(C)(C)C(=O)O)c2csc(N)n2)C(=O)N1S(=O)(=O)O [Aztreonam]	14.9 ± 16
O=C(O)CN(CCN(CC(=O)O)CC(=O)O)CCN(CC(=O)O)CC(=O)O [Pentetic acid]	-3.74 ± 3.2
Nc1nc(=S)c2ncn([C@@H]3O[C@H](CO)[C@@H](O)[C@H]3O)c2[nH]1 [Thioguanosine]	34.2 ± 1.9
COc1ccccc1OCC(O)CO (stereo not given) [Guaifenesin]	-4.21 ± 1.2
CS(=O)(=O)c1ccc([C@@H](O)[C@@H](CO)NC(=O)C(Cl)Cl)cc1 [Thiamphenicol]	7.39 ± 2.1
Nc1c2ccccc2nc2ccccc12 [Aminacrine]	13.7 ± 12

Same assay, conditions: antibiotic (0.125x MIC): meropenem; 20 µM

SMILES	percent growth inhibition [%]
N=C(NCCCCCCNC(=N)NC(=N)Nc1ccc(Cl)cc1)NC(=N)Nc1ccc(Cl)cc1 [Chlorhexidine]	99.2 ± 1.6
Nc1nc(=S)c2ncn([C@@H]3O[C@H](CO)[C@@H](O)[C@H]3O)c2[nH]1 [Thioguanosine]	81.6 ± 9.8
O=C1OCCN1/N=C/c1ccc([N+](=O)[O-])o1 [Furazolidone]	113 ± 20
CS(=O)(=O)c1ccc([C@@H](O)[C@@H](CO)NC(=O)C(Cl)Cl)cc1 [Thiamphenicol]	30.4 ± 14
Nc1c2ccccc2nc2ccccc12 [Aminacrine]	40.9 ± 17
